NPYLR7 ag: agonists of mosquito NPYLR7 receptor, primary screen, cell-based, Aedes aegypti, calcium fluorescence, mosquito biting behavior. Aedes aegypti neuropeptide Y-like receptor 7 (NPYLR7). HEK293T NPYLR7/Galpha15, GCaMP6s calcium fluorescence. activation, % at 10 µM. actives 0.15% (n = 270,000); in the data active = activation above about 40%;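 also: 0% = vehicle and 100% = reference agonist at the receptor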
mcGAS inh: cyclic GMP-AMP synthase inhibitors, mouse, primary biochemical chemiluminescence; Q8C6L5; recombinant cGAS, Kinase-Glo ATP depletion luminescence; inhibition, % at 12.5 µM; actives 0.15% (n = 160,000); AID 1259399, 2018;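 also: 0% = negative control wells and 100% = reference inhibitor with no enzyme activity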
Target sequence (Q8C6L5 whole entry, looked up): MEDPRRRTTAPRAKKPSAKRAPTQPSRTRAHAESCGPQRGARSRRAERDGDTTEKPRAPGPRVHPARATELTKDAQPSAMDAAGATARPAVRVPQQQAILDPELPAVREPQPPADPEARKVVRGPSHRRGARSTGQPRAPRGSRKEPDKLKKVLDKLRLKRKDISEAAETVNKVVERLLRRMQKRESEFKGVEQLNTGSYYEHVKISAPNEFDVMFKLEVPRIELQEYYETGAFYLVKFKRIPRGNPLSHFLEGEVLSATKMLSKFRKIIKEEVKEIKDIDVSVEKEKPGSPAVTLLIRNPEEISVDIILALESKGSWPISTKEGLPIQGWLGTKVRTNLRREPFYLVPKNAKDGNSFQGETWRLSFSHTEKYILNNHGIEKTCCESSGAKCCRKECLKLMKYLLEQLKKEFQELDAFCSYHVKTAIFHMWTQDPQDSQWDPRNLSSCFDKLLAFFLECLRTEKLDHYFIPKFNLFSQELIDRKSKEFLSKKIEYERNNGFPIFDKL
hcGAS lum: Primary biochemical luminescence assay for human cyclic GMP-AMP synthase inhibitors. inhibition, % at 12.5 µM. recombinant h-cGAS, ATP depletion, Kinase-Glo luminescence. actives 0.081% (n = 290,000). Q8N884;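 also: 0% = vehicle reaction and 100% = reaction without DNA for no activity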
Starred values were filed as active, the others as inactive; x = no result given; ! = not confirmed by another sample. Sampled rows, rich in hits. Any-hit rate of the full collection: about 0.3%. Rule as the data show it, unless noted: active = inhibition above about 40%; inactive = the rest.

SMILES	NPYLR7 ag	mcGAS inh	hcGAS lum
COc1ccc(C(=O)C=Cc2cccc(O)c2)cc1F	-2	23	1
Cn1cc(Br)c(C(=O)N2CCC(Cc3ccccc3)CC2)n1	18	-8	-6
CC(C)N=c1c([N+](=O)[O-])nn(-c2ccc(Cl)cc2)n1O	95*	-9	-3
CC(OC(=O)c1cc(=O)c2cc(F)ccc2o1)C(=O)Nc1ccnn1C(C)C (stereo unspecified)	4	x	1
c1ccc(N=c2scc(-c3ccccc3)n2N2CCOCC2)cc1	-4	-7	-4
CCN1CCC(N2CCN(c3ccc(Cl)c(C(=O)O)n3)CC2)CC1	10	x	-5
Cc1cc(C)nc(SCc2cc(=O)n3[nH]c(C)c(-c4ccccc4)c3n2)n1	-3	x	-11
CCOc1cc(C=CC(=O)c2ccc3c(c2)OCCO3)cc(Br)c1OCC	3	-7	-8
COC(=O)c1cc(N)c(/C=C/c2cccs2)s1	184*	x	-7
O=C(NCc1ccccn1)c1cc2c(ccc3ccccc32)oc1=O	11	x	-6
COc1cc(C)ccc1C(=O)C=Cc1ccc(OC)c(OC)c1OC	2	-5	0
CN1CC2(CCN(C(=O)CCc3n[nH]c4c3CCCC4)C2)OC1=O (stereo unspecified)	8	x	-3
C=CCN(C(=O)Cc1cnc2c(C)cccn12)C1CCS(=O)(=O)C1 (stereo unspecified)	x	x	1
COc1ccc(/C=C2\Oc3c(ccc4c3CN(C3CCS(=O)(=O)C3)CO4)C2=O)cc1 (stereo unspecified)	68*	-6	-5
O=c1[nH]c(=S)[nH]c2c1C(c1cccc([N+](=O)[O-])c1)c1c([nH]c(=S)[nH]c1=O)O2	5	55*	30
Cc1cccc(Oc2nc3ccccn3c(=O)c2/C=C(\C#N)c2nc3ccccc3s2)c1	89*	-4	-8
COC(=O)n1c(=S)oc2cc(Cl)ccc21	10	40*	6
COc1ccc(C(=O)CSc2nc(=O)n3cccc(C)c3n2)cc1	11	x	-6
COc1ccc(C(=O)N(C)CCc2ccc(OC)c(OC)c2)c(OC)c1	-2	x	-1
Cc1ccc(C)c(C2C(C#N)C(=N)SC(=N)C2C#N)c1 (stereo unspecified)	120*	x	-3
COc1ccc2nc(/C=C/C(=O)c3ccc(O)cc3)ccc2c1	-3	76*	-6
CC(=O)NCCn1ccnc1-c1ccc(OC(F)(F)F)cc1	27	x	-9
COc1cccc(CNC(=O)c2ccc(-c3cc(-c4cccc(C(F)(F)F)c4)n[nH]3)cc2)c1	-7	104*	-1
Cc1cc(O)c(CN2CCN(C)CC2)c2c1C(=O)/C(=C/c1cc3ccccc3o1)O2	8	-9	-8
CC(=O)N1CCN(CC(=O)N2N=C(c3ccccc3F)CC2c2ccc(Cl)cc2)CC1 (stereo unspecified)	4	-4	-4
SMILES	NPYLR7 ag	mcGAS inh	hcGAS lum
CCCCC(=O)Oc1ccccc1C(=O)O	x	-5	-6
CCN(CC)CCCC(C)NC(=O)c1cc(-c2ccccc2Cl)nn1-c1ccc(OC)cc1 (stereo unspecified)	14	-5	-3
Cc1cc(N)c2ccccc2[n+]1CCCCCCCCCC[n+]1c(C)cc(N)c2ccccc21	-4	-2	91*!
CCOc1cc(/C=C2\SC(=S)N(NC(=O)c3ccccc3O)C2=O)ccc1O	59*	8	-8
Cc1cc(O)c(C=O)c2c1C(=O)Oc1c(COC(=O)/C=C/C(=O)O)c(O)c(C(=O)O)c(C)c1O2	x	67*	69*
Cc1ccnc(-n2c(SC3CCOC3=O)nc3ccccc3c2=O)c1 (stereo unspecified)	0	x	-6
Cc1cc2nc3c(=O)[nH]c(=O)nc-3n(C)c2cc1C=O	-1	x	-5
Cc1ccn(-c2ccc(N3CCN(S(=O)(=O)c4ccc(-c5ccccc5)cc4)CC3)nn2)n1	-4	-2	0
Nc1c(C=C2C=CC(=O)C=C2)c(=O)nc2sc(-c3ccccc3)nn12	0	x	11
Clc1ccc(CSc2nnc(-c3ccc4c(c3)OCO4)o2)cc1Cl	0	x	-5
Fc1ccc(Oc2ncnc3sccc23)cc1Cl	1	x	-6
Cc1ccc(C)c(N(C(=O)Cn2c(=O)[nH]c3ccccc3c2=O)C(C)C)c1	-3	x	-6
CCCCCCc1cc2cc(-c3nnc(Nc4ccc(F)cc4)s3)c(=O)oc2cc1O	-1	-4	0
COCc1c(Br)c(C)nc(OCC(=O)N/N=C\c2cc(I)c(O)c(OC)c2)c1C#N	-5	5	4
Cc1nnc2ccc(N3CCN(C(=O)NC4CCCCC4)CC3)nn12	1	-7	-2
COc1ccc(-n2ccnc2-c2cccc(OC)c2OC)cn1	0	0	-4
CCOc1ccc(-c2cn3c(CC(=O)N(C)C4CCCCC4)csc3n2)cc1	-1	-7	-4
COCCCn1cc(C(=O)Nc2nccs2)c2nn(-c3ccccc3)c(=O)c-2c1	4	-9	-7
Cc1ccc(N2C(=O)NC(=O)/C(=C\c3cccs3)C2=O)cc1	65*	-7	-4
O=C1NC(=S)SC1=Cc1c(F)cccc1Cl	-3	x	48*
CCCc1[nH]n(-c2cccc(Cl)c2)c(=O)c1/C=C1\NC(=O)N(Cc2ccc(C)cc2)C1=O	-2	1	7
C=CCOc1ccc(C=C(C#N)C(=O)c2ccc(OC)cc2)cc1	2	58*	2
C#CCn1c(=O)c2c(OCCC)ccnc2n(C)c1=O	0	x	-10
Cc1cc2nc3c(=O)[nH]c(=O)nc-3n(CC(O)C(O)C(O)CO)c2cc1C (stereo unspecified)	173*	x	0
CCCC(=O)NC(c1cccc([N+](=O)[O-])c1)c1ccc2cccnc2c1O (stereo unspecified)	0	x	-2
SMILES	NPYLR7 ag	mcGAS inh	hcGAS lum
O=c1c(-c2ccc(O)cc2)coc2cc(O)cc(O)c12	0	-1	-1
CC(=O)N1CC(CO)C2(CCN(C(=O)C3CC=CC3)CC2)C1 (stereo unspecified)	x	-5	-9
COc1ccc(/C=C2\Oc3c4c(cc(C)c3C2=O)OCN(C2CC2)C4)cc1OC	1	-8	-6
O=C(NCc1nnnn1-c1ccc(F)cc1)Nc1cccs1	3	x	-16
CCC(C(=O)N(Cc1cc(NC(=O)C2CCC2)ccc1N(C)C)CC1CCCO1)c1ccccc1 (stereo unspecified)	8	-2	1
O=C(CN1CCN(S(=O)(=O)c2ccc(Cl)c(Cl)c2)CC1)NC1CCCCCC1	-4	x	1
N#C/C(=C\c1ccc(O)c(O)c1)C(=O)Nc1ccccc1	147*	3	17
CC1(C)CC[C@]2(C)CC[C@]3(C)C(=CCC4[C@@]5(C)CC[C@H](O)C(C)(C)C5CC[C@]43C)C2C1 (stereo partly specified)	x	-3	-5
Cc1cc(C)cc(-c2cc(NS(=O)(=O)c3cnn(C)c3)n[nH]2)c1	1	x	-2
Cn1c(=O)c2c(ncn2CCCC(=O)Nc2sc3c(c2C(N)=O)CCCC3)n(C)c1=O	1	-5	-10
COc1cc(NC(=O)N2CC(=O)N3CCc4c(F)cccc4C3C2)cc(OC)c1OC (stereo unspecified)	43*	-8	-7
CCC1(O)CC(OC2CC(N(C)C)C(OC3CC(O)C(OC4CCC(=O)C(C)O4)C(C)O3)C(C)O2)c2c(cc3c(c2O)C(=O)c2c(O)cccc2C3=O)C1C(=O)OC (stereo unspecified)	-10	x	79*
Cc1ccc2oc(-c3ccc(Cl)cc3OS(=O)(=O)c3ccc(F)cc3)nc2c1	0	-2	0
Cc1cc(C(F)F)n2nc(C(=O)Nc3cc(OCC(F)(F)F)cc([N+](=O)[O-])c3)nc2n1	-1	x	-4
